Consider one sequence from PMC7862700, “An all-to-all approach to the identification of sequence-specific readers for epigenetic DNA modifications on cytosine”.

What all share (test): DAPPL (digital affinity profiling via proximity ligation, sequencing); 10 mM Tris-HCl pH 7.5, 50 mM NaCl, 1 mM DTT, 4% glycerol, room temperature, 30 min; GST-TFs on glutathione beads, 16-mer random dsDNA library, 0.1% formaldehyde crosslink after washing; high values mean tight binding
Holding throughout (settings): protein: recombinant; tags: N-terminal GST; dsDNA, one strand shown

In one assay the target is T1, GABPA (Homo sapiens, UniProt Q06546 1-454).
T1 sequence: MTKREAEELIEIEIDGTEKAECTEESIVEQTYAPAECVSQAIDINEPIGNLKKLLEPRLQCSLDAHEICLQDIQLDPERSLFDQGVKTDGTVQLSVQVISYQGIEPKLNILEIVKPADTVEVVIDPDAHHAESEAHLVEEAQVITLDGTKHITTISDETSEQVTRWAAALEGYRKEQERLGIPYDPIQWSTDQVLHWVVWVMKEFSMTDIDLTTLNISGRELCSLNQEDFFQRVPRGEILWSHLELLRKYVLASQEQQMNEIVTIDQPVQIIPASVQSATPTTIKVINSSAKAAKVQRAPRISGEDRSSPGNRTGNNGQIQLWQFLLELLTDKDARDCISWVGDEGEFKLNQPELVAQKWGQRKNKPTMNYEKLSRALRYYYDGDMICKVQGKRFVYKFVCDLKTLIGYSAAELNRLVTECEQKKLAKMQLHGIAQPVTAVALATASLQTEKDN
An outline of the steps:
(§1)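 The binding signal reported is, for every hexamer, its read frequency for a factor over its read frequency for the tag-only sample. Reads came from pools of yeast-expressed, GST-fused human transcription factors on glutathione beads, barcoded with DNA and mixed with that sample, which were incubated with 200 nmole of a random double-stranded 16-mer DNA library in Tris/NaCl/DTT/glycerol buffer at room temperature for 30 min. After washing, the pools were crosslinked with 0.1% formaldehyde, proximity-ligated with BsaI/T4 ligase for 1 h at 37 °C, PCR-amplified and sequenced on an Illumina NextSeq500.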

Another assay addresses ELF1 (Homo sapiens, UniProt P32519 1-619). An outline of the steps: as §1
A further assay has as its target T2, EHF (Homo sapiens, UniProt Q9NZC4 1-300).
T2 sequence: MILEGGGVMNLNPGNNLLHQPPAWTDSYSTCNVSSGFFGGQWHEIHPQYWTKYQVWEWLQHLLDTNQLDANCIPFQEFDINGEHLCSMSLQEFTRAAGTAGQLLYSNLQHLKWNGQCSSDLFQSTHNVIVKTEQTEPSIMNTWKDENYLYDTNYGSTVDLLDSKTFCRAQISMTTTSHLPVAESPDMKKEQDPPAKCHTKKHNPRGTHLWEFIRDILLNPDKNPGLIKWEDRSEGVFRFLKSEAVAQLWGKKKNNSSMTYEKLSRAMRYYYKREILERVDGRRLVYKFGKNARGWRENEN
An outline of the steps: as §1

Another assay has as its target T3, FEV (Homo sapiens, UniProt Q99581 1-238).
T3 sequence: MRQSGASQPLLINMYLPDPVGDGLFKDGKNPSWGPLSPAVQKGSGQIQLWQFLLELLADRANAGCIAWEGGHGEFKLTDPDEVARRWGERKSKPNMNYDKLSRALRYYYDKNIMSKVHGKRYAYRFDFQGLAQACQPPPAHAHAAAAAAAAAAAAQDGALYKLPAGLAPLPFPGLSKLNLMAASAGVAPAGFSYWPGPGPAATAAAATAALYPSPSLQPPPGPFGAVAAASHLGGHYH
An outline of the steps: as §1

A further assay deals with ETV5 (Homo sapiens, UniProt P41161 1-510). Put shortly: as §1
A further assay concerns the target T4, ELK4 (Homo sapiens, UniProt P28324-2 1-405).
T4 sequence: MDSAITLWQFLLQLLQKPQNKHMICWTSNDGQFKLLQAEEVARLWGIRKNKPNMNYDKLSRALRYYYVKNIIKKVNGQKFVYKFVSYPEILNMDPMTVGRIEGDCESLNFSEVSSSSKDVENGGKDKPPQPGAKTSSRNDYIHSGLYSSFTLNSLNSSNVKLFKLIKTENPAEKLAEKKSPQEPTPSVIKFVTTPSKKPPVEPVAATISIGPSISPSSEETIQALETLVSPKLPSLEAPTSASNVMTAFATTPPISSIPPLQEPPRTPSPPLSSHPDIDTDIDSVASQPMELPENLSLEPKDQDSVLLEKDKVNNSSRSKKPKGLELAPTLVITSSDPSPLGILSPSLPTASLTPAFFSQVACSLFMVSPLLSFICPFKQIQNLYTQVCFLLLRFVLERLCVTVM
An outline of the steps: as §1

The target in the next assay is ETV1 (Homo sapiens, UniProt P50549 1-477). Put shortly:
as §1

Another assay deals with T5, SPDEF (Homo sapiens, UniProt O95238 1-335).
T5 sequence: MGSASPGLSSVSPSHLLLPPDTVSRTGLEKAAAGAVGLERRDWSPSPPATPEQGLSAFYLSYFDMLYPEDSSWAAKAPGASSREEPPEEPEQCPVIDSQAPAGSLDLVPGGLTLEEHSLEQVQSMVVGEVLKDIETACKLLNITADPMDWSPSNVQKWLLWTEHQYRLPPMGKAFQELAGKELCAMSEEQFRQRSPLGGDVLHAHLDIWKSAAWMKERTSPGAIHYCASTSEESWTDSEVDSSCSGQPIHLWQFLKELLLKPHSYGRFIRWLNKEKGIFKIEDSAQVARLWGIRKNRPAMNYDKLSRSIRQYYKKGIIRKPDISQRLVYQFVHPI
An outline of the steps:
as §1

Another assay deals with T6, ETV7 (Homo sapiens, UniProt Q9Y603 1-341).
T6 sequence: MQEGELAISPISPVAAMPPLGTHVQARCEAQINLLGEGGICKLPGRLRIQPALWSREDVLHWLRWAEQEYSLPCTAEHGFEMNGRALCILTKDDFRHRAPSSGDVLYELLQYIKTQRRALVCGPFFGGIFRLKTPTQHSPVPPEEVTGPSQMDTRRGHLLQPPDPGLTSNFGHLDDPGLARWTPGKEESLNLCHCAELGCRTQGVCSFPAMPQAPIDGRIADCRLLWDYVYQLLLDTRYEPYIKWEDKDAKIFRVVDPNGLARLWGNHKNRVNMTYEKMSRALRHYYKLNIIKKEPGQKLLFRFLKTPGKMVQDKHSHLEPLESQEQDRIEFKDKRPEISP
An outline of the steps:
as §1

The next assay has as its target ETV6 (Homo sapiens, UniProt P41212 1-452). Put shortly: as §1

Chain of ETV1 (P50549 whole entry): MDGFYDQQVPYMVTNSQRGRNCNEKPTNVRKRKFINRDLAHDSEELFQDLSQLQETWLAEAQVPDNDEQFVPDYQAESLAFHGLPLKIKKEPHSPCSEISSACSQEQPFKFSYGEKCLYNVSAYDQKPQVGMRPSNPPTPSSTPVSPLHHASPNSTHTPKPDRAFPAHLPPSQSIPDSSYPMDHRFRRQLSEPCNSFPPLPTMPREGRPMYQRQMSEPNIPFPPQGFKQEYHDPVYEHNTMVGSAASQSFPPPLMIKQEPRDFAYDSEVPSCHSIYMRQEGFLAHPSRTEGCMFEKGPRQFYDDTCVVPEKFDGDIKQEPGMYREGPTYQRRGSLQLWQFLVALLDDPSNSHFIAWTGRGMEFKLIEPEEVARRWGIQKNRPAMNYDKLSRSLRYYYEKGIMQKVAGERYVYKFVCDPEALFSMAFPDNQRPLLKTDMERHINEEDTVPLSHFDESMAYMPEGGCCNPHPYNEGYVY
Chain of ELF1 (P32519 whole entry): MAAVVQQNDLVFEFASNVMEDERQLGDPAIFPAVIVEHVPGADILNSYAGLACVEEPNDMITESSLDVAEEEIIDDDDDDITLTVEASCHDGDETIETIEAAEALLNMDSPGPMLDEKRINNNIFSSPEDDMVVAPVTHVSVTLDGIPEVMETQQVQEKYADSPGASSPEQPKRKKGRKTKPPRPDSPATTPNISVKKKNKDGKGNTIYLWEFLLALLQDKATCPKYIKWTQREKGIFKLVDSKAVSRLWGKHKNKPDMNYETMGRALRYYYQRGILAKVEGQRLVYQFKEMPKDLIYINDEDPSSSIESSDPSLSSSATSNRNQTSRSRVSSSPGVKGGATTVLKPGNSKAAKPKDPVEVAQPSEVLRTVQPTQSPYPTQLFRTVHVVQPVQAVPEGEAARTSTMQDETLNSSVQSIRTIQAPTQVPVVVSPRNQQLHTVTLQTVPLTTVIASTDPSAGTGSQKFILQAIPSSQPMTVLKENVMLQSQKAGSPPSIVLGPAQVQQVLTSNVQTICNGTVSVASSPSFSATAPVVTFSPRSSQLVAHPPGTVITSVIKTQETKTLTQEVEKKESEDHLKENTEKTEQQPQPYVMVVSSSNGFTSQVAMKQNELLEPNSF
Chain of ETV5 (P41161 whole entry): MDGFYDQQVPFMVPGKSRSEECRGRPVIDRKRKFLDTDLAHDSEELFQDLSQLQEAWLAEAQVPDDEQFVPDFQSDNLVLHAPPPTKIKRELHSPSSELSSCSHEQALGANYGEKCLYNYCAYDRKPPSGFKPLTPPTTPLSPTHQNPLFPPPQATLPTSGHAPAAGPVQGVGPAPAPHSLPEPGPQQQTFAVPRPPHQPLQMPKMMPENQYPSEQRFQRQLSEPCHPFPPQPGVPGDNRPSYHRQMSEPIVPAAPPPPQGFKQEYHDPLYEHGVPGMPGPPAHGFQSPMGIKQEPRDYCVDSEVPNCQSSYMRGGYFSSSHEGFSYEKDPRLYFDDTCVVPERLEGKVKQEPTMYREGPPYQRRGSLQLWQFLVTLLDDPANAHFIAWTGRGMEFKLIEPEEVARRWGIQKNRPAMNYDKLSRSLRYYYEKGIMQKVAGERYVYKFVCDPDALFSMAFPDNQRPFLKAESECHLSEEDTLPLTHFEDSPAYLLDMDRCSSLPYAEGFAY
Chain of ETV6 (P41212 whole entry): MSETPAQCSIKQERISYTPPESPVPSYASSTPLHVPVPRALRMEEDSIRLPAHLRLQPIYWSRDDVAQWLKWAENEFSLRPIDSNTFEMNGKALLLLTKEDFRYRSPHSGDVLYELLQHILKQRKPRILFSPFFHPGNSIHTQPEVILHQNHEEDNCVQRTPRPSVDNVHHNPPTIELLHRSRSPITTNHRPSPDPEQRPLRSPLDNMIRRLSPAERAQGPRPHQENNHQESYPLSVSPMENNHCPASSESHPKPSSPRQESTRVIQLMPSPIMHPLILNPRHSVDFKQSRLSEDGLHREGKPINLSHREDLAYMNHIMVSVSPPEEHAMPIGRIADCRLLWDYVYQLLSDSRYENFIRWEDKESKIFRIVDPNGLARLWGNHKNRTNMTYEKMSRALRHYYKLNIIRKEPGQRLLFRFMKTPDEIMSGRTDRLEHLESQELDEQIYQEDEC

Turning to GGCTAA, the binding signal was 1.01 fold enrichment (6-mer frequency, TF over GST control) with GABPA; 1.04 fold enrichment (6-mer frequency, TF over GST control) in the assay with ELF1; 1.01 fold enrichment (6-mer frequency, TF over GST control) with EHF; 1.01 fold enrichment (6-mer frequency, TF over GST control) with FEV; 1.01 fold enrichment (6-mer frequency, TF over GST control) with ETV5; 1.04 fold enrichment (6-mer frequency, TF over GST control) with ELK4. Besides, the binding signal in the assay with ETV1 was 1.03 fold enrichment (6-mer frequency, TF over GST control); in the assay with SPDEF, 1 fold enrichment (6-mer frequency, TF over GST control); in the assay with ETV7, 1 fold enrichment (6-mer frequency, TF over GST control); in the assay with ETV6, 1.04 fold enrichment (6-mer frequency, TF over GST control).
